Bioassay records: PubChem, National Center for Advancing Translational Sciences (NCATS)
Compounds with a hit are over-represented: about 9.3% of the library has one in this group of screens.
Sm TGR inh = qHTS Assay for the Inhibitors of Schistosoma Mansoni Peroxiredoxins; Schistosoma mansoni thioredoxin glutathione reductase (TGR), Q962Y6; purified TGR, DTNB reduction, TNB absorbance 405 nm; Potency, µM (series often up to 114 µM), for inactives: at the top dose activity change, negative = inhibition, most hits filed as inhibitors; 3% of 360,000 active; further: potency means the concentration at half of the fitted maximal effect; nearly all actives have a fitted effect of over 60% in size
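TGR 20 nM + NADPH 100 uM (dispensed conc.), cpd preinc 15 min RT; start with NADPH (500 uM addition) then DTNB (15 mM addition). Kinetic TNB absorbance, 405 nm filter. Four-parameter Hill fit across titration.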
HCV inh = qHTS Assay for Inhibitors of Hepatitis C Virus (HCV); Huh7.5.1 HCVcc-Cre infection, luciferase reporter, 44 h; Potency, µM (doses to about 41.8 µM), inactives show at the highest dose activity change, negative = inhibition, hits mostly inhibitors; 3.4% of 340,000 active; further: potency means the concentration at half of the fitted maximal effect
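Compounds are dispensed onto cells plated 4 h earlier at 1,000 per well, with HCVcc-Cre virus (about 0.5 moi) added next. Following 44 h of culture, luminescent signal is measured for 15 sec after 15 min with substrate at room temperature.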
FMDV inh = High Throughput Screening for Foot and Mouth Disease Virus Antivirals; FMDV antiviral cell-based qHTS; Potency, µM (highest dose often 57.9 µM), inactives show at the top dose activity change, negative = inhibition, actives largely listed as inhibitors; 1.2% of 410,000 active; calls by dose curve; tested in HEK293T cells; further: read-out not given here; potency means the concentration at half of the fitted maximal effect; nearly all actives have a fitted effect of over 45% in size
HCMV inh = qHTS Assay for inhibitors of the human cytomegalovirus (HCMV); HFF cells, HCMV-luciferase reporter, 72 h; hits give low values; activity change, negative = inhibition, % at 57.5 µM; 4.5% of 410,000 active; AID 1259415, 2018; in the data active means activity change below about -60%; inconclusive means no clear call, values can overlap the other calls; inactive means above about -39%
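Two-dose cell screen: HFF monolayers treated with compounds and infected with luciferase-expressing HCMV at 1 PFU/cell, 72 h at 37C, then lysed for luciferase measurement.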
VACV mCherry inh = qHTS for Stage-Specific Inhibitors of Vaccinia Orthopoxvirus: mCherry Reporter Primary qHTS; Potency, µM (titrated, usually from 36.5 µM), for the others: at the top dose activity change, negative = inhibition, most hits filed as inhibitors; 0.63% of 310,000 active; Vaccinia virus mCherry reporter infection, fluorescence; calls by dose curve; tested in A549 cells; further: potency means the concentration at half of the fitted maximal effect; nearly all actives have a fitted effect of over 35% in size
VACV Venus inh = qHTS for Stage-Specific Inhibitors of Vaccinia Orthopoxvirus: Venus Reporter Primary qHTS; Vaccinia virus Venus reporter expression, fluorescence; Potency, µM (titrated, usually from 36.5 µM), for the others: at the highest dose activity change, negative = inhibition, most hits filed as inhibitors; 0.46% of 330,000 active; calls by dose curve; tested in A549 cells; further: potency means the concentration at half of the fitted maximal effect; nearly all actives have a fitted effect of over 30% in size
* marks the source's active call; other numbers are inactive results; i = inactive; ? = inconclusive; nt = not tested or not shown; + = active, no number; [ ] = dose if it differs, or a comment. Unless noted, the call rests on the fitted dose curve; in most records, active means well fitted curve in the direction sought with a large enough effect; inconclusive means small, poorly fitted or top-dose-only effect, or another doubt; inactive means no such curve, though single readings can be large; an effect the other way counts as inactive or inconclusive. On the % scale 0 is the no-effect control and ±100 the full control effect.

SMILES	Sm TGR inh	HCV inh	FMDV inh	HCMV inh	VACV mCherry inh	VACV Venus inh
O=C1CC(N2CCN(c3ccccc3)CC2)C(=O)N1c1ccc(Cl)cc1 (configuration not stated)	?	20.6%	-3.7%	46.9	nt	nt
O=C1C=C(C2OC(CO)C(O)C2O)C(=O)N1 (configuration not stated)	nt	0.2%	39.8µM*	-15.7	-3.6%	1.3%
Cc1cc(C(O)c2ncc(-c3ccc(Cl)cc3)[nH]2)ccc1F (configuration not stated)	nt	nt	4.3%	14.4	14.9%	-13.0%
Cn1c(=O)c(C(=O)CN2CCCCCC2)c(N)n(Cc2ccccc2)c1=O	35.5µM*	3.6%	-7.2%	-24.0	-10.8%	-8.1%
Cc1ccccc1NC(=O)c1nnn(-c2ccc3c(c2)OCCO3)c1N	-19.1%	10µM*	-3.4%	36.4	31.7%	-1.6%
Cc1ccccc1N(CC(=O)N/N=C/c1cc(Br)c(C)o1)S(C)(=O)=O	79.4µM*	8.4%	-23.8%	-19.1	-15.7%	-9.2%
CCN1/C(=C/C=C/c2sc3ccccc3[n+]2CC)Sc2ccccc21	-22.5%	1.58µM*	14.1µM*	nt	i	i
Cc1c(OC(C)C(=O)NCC(O)c2ccccc2)ccc2c3c(c(=O)oc12)CCCC3 (configuration not stated)	-0.3%	25.1µM*	0.0%	0.0	nt	nt
Cc1ccc(C(=O)NC(=S)/C=C2\N(C)c3ccccc3C2(C)C)cc1	7.0%	11.2µM*	-26.7%	-68.0*	nt	nt
CC1(c2ccccc2)NC(=O)N(CC(=O)N2CCN(S(=O)(=O)c3cccc(C(F)(F)F)c3)CC2)C1=O (configuration not stated)	nt	-1.3%	-25.2%	34.7	nt	nt
Cc1cc2cc(C(c3nnnn3Cc3ccco3)N3CCc4ccccc4C3)c(=O)[nH]c2cc1C (configuration not stated)	3.55µM*	?	-21.7%	3.7	i[1.46 µM]	?
O=C(Nc1cccc(S(=O)(=O)N2CCCC2)c1)c1ccco1	nt	?	-18.7%	7.6	nt	nt
Cc1cc(C)c(S(=O)(=O)c2ccc(Cl)cc2)c(Cl)n1	7.8%	-8.8%	-11.1%	?	-5.9%	-7.7%
COc1ccc(Br)cc1CN(C)C(C)C(=O)Nc1cccc(C(C)=O)c1 (configuration not stated)	22.4µM*	?	?	-4.7	nt	nt
COc1cccc(CNC(=O)c2ccc(-c3nc(CS(=O)(=O)c4ccccc4)c(C)o3)cc2)c1	28.2µM*	nt	?	-5.7	-6.2%	-9.0%
Cc1cc(=O)oc2cc(OCC(=O)N3c4ccccc4NC(=O)C3(C)C)ccc12	nt	-0.8%	-18.2%	16.3	-11.5%	-8.2%
CCC(C)NC(=O)CSc1nc2cc3c(cc2c(=O)n1Cc1ccco1)OCO3 (configuration not stated)	9.0%	-3.9%	8.5%	-17.1	2.6%	5.8%
S=C(Nc1ccccn1)Nc1ccccc1Cl	?	?	41.1%	-82.8*	i	-7.8%
COc1ccc([N+](=O)[O-])cc1NC(=O)COC(=O)c1ccccc1C(=O)c1ccccc1	?	-17.5%	-26.3%	?	i	-17.8%
CN(C)CCCNC(=O)c1cc2sc3ccccc3c2s1	6.3%	10µM*	-1.6%	-37.6	-27.6%	-13.2%
O=C(COC(=O)c1cc(S(=O)(=O)N2CCOCC2)c(Cl)cc1Cl)NCc1ccco1	nt	10.8%	-11.2%	1.8	-9.8%	4.3%
CC[N+](C)(CC)CCOC(=O)C(O)(c1ccccc1)C1CCCCC1 (configuration not stated)	7.9%	4.0%[8.37 µM]	-19.9%	?	i	-11.6%
CC(C)c1ccc(NC(=O)C2CCC(CNS(=O)(=O)c3ccc4c(c3)CCCC(=O)N4)CC2)cc1 (configuration not stated)	-2.4%	nt	25.1µM*	-24.5	?	?
Cc1ccc(NC(=O)CSc2nc3ccccc3c(=O)n2CCCN2CCCCC2)cc1C	6.2%	14.1µM*	-19.2%	7.1	nt	nt
CC(C)CC(=O)Nc1nnc(S(=O)(=O)N(C)Cc2ccco2)s1	8.91µM*	10.2%	13.7%	nt	nt	nt
SMILES	Sm TGR inh	HCV inh	FMDV inh	HCMV inh	VACV mCherry inh	VACV Venus inh
Cc1ccc(Cl)cc1-n1c(SCC(=O)NCc2ccccc2)nc2n[nH]c(C)c2c1=N	-0.4%	nt	?	?	-12.9%	-15.7%
Clc1ccc2c(NCc3ccccn3)ncnc2c1	0.0%	-13.8%	-29.0%	86.0	nt	-7.2%
O=C(Nc1ccccc1Cl)c1ccc2c(=O)n3c(nc2c1)CCC3	-3.3%	-11.8%	14.8%	27.4	24.7%	-9.6%
CCOc1ccc(CCNC(=O)c2cc3sccc3n2CC)cc1OCC	0.0%	7.94µM*	?	-27.1	-2.8%	-12.7%
O=C(c1oc2ccccc2c1CSCc1ccccc1)N1CCN(c2ncccn2)CC1	?	11.2µM*	?	?	nt	nt
CCN(CC)c1ccc2cc(-c3nc4ccccc4n3C)c(=O)oc2c1	-10.2%	?	41.2%	-78.9*	?	?
Cc1oc(/C=N/NC(=O)CN(c2ccccc2Br)S(C)(=O)=O)cc1Br	44.7µM*	-8.2%	-10.5%	-14.1	-28.5%	-20.0%
C=CCn1c(COc2ccc(F)cc2)nnc1SCC(=O)c1c[nH]c2c(CC)cccc12	-11.1%	5.9%	-10.5%	4.7	-1.7%	-16.9%
CC1CC(C)CN(C(=O)COC(=O)c2cccc(S(=O)(=O)N(C)c3ccccc3)c2)C1 (configuration not stated)	-4.2%	-11.3%	-15.5%	-33.7	-18.0%	-12.0%
Cc1ccc(-c2nnc(N3CCCCC3)c3ccccc23)cc1	0.0%	?	-23.8%	-60.8*	nt	nt
c1ccc2c(N3CCCCC3)nnc(N3CCCCC3)c2c1	1.2%	nt	nt	nt	nt	nt
NC(=O)c1ccc(NC(=O)CS(=O)(=O)c2cn(CC(=O)N3CCCC3)c3ccccc23)cc1	?	17.8%	-17.5%	-25.8	-13.8%	-13.9%
Cc1cc2cc(C(c3nnnn3Cc3ccccc3)N3CCc4ccccc43)c(=O)[nH]c2cc1C (configuration not stated)	44.7µM*	?	-8.2%	34.7	nt	nt
CC(C)COC(=O)N(C)c1ccc(C(O)(C(F)(F)F)C(F)(F)F)cc1	-16.2%	?	?	8.3	nt	?
Cc1ccc(S(=O)(=O)c2ccc([N+](=O)[O-])cn2)cc1	0.1µM*	?	25.1µM*	-94.9*	?	-26.1%
COc1ccc(N=Nc2ccc(CO)cc2)cc1	nt	23.2%	0.1%	70.4	-6.4%	-13.5%
Cc1cccc(CNC(=O)c2ccc(-c3nc(CS(=O)(=O)c4ccccc4)c(C)o3)cc2)c1	?	nt	0.0%	-4.4	-18.1%	?
CCc1ccc(Nc2ccc3nonc3c2[N+](=O)[O-])cc1	nt	1.2%	-8.8%	6.5	-0.6%	-0.9%
CC(C)C(=O)Nc1cc(S(=O)(=O)N2CCOCC2)ccc1N1CCCCC1	nt	-27.7%	-6.5%	-4.9	-14.3%	1.8%
COc1cccc(CN2CCN3C(C(=O)Nc4ccccc4)=COC3=NC2=O)c1	nt	nt	nt	-61.7*	nt	nt
